The values that follow come from PubChem BioAssay (NCI).

Holding throughout (assay): NCI-60 one-dose screen, 48 h (100 = growth as untreated, 0 = no growth, -100 = all killed)
Conditions in all cases: 10 µM unless noted

Test [1] relates to NCI-H23 lung.
In test [2] the test system is NCI-H226 lung.
Test [3] deals with NCI-H322M lung.
The test system of test [4] is HOP-62 NSCLC.
Test [5] has as its system NCI-H460 lung.
The test system of test [6] is HOP-92 NSCLC.
The test system of test [7] is NCI-H522 lung.
Test [8] has as its system A549/ATCC NSCLC.
Test [9] has as its system 786-0 renal.
In test [10] the test system is COLO 205 colon.
Test [11] relates to DU-145 prostate.
The subject of test [12] is K-562 leukemia.
The test system of test [13] is MALME-3M melanoma.
The test system of test [14] is MDA-MB-231 breast.
The test system of test [15] is RXF 393 renal.
In test [16] the test system is SF-268 CNS.
The subject of test [17] is SF-295 CNS.
Test [18] deals with SF-539 CNS.
In test [19] the test system is UACC-257 melanoma.
In test [20] the test system is M14 melanoma.

Compounds without any hit were thinned out: in the full panel of roughly 83,000, 20% have a hit.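 Assay: single dose, 48 h. Readout: percent growth (0 = no net growth; negative = cell death). Active: <10.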 Values without a mark were called inactive. Calls of active or inactive are those of the source.

On to `Nc1ccc2c(c1)C(=O)C(=O)c1c-2nc2ccccn12`, for which the growth in [1] is -42.8% (active); in test [2], 13.3%; in test [3] it was -6.65% (active); in [4], -2.15% (active); in [5], 0.968% (active); in test [6], -21.4% (active). In addition, the growth in test [7] is 17.5%; in [8] it was -45.4% (active); in [9], 71.4%; in [10], -49.2% (active); in test [11], -91.1% (active); in test [12], 1.75% (active). Moreover, the growth in [13] was -98.7% (active); in [14], -7.84% (active); in [15], 29%; in test [16] it was 26.6%; in [17], -67.6% (active); in test [18], -32.9% (active). Moreover, the values for the growth in test [19] and in [20] were -67.9% (active) and -91.1% (active), respectively.
For the compound `CC(C)Cc1cc(CNC(=O)C2[C@H]3CN(C(=O)c4ccccc4)C[C@@H]23)nn1-c1ccccc1` (stereo not given in full), the growth in test [1] is 96.3%; in test [2] it was 94.1%; in test [3] it was 95.3%; in test [4], 83.4%; in test [5] it was 102%; in test [6], 115%. In addition, the growth was 49.4% in [7]; 72.2% in test [8]; 99.4% in test [9]; 93.1% in test [10]; 100% in test [11]; 80.9% in [12]. The growth in test [13] was 86.6%; in [14], 103%; in test [15] it was 99.8%; in [16], 94.4%; in [17], 101%; in test [18], 96.8%. For the same compound, the growth is 73.4% in test [19] and 95.5% in test [20].
As to `COC(=O)/C=C1\SC(=Nc2cccc(OC)c2)N(CCc2c[nH]c3ccccc23)C1=O`, the growth was 67.9% in test [1]; 98.2% in test [2]; 76.8% in test [3]; 53% in [4]; 80.7% in test [5]; 46.6% in test [6]. The growth was 28.4% in test [7]; 61.4% in [8]; 76.7% in [9]; 75.8% in [10]; 69.3% in [11]; 40.8% in test [12]. The growth was 80.5% in [13]; 66.1% in test [14]; 49.2% in [15]; 82.8% in [16]; 61.9% in test [17]; 83.4% in test [18]. Besides, the growth in test [19] is 61.7%; in test [20], 64.9%.
Turning to `CCCCCCCCCCCCCC1=NCC[N+]1(CCO)Cc1ccccc1` (stereo not given), the growth was -67% (active) in [1]; -30.2% (active) in [2]; -6.75% (active) in test [3]; -82.6% (active) in test [4]; -81.3% (active) in test [5]; -73.1% (active) in test [6]. Also, the growth in test [7] is -82.6% (active); in test [8], -68.8% (active); in test [9] it was -80.5% (active); in test [10] it was -75.5% (active); in test [11] it was -89.2% (active); in [12], -50.9% (active). For the same compound, the growth was -75.8% (active) in test [13]; -79.9% (active) in test [14]; -92.3% (active) in test [15]; -69.9% (active) in test [16]; -71.7% (active) in test [17]; -93.8% (active) in [18]. The growth is -71.8% (active) in test [19] and -79.4% (active) in test [20].
Consider `CC(=O)[C@@H]1CC[C@]2(C(=O)O)CC[C@]3(C)[C@H](CC[C@@H]4[C@@]5(C)Cc6c([nH]c7ccccc67)C(C)(C)[C@@H]5CC[C@]43C)[C@@H]12`, for which the growth in test [1] is 54.4%; in [2], 64%; in [3] it was 77.3%; in test [4], 74.8%; in [5], 44.9%; in [6], 80%. Besides, the growth in test [7] is 46.4%; in test [8] it was 31.4%; in test [9] it was 75.1%; in test [10], 79.6%; in test [11] it was 59.4%; in test [12], 37.8%. The growth is 96.1% in [13]; 83% in test [14]; 73.2% in test [15]; 63.4% in [16]; 36% in test [17]; 74.3% in test [18]. Besides, the growth is 84.2% in test [19] and 78.7% in [20].
Regarding `CNc1cccc2c1C(=O)c1cccc(N)c1C2=O`, the growth was 76.3% in test [1]; 82.4% in [2]; 75.3% in test [3]; 89.3% in [4]; 52.4% in test [5]; 20.5% in test [6]. The growth was 62.3% in test [7]; 59.8% in test [8]; 38% in test [9]; 7.33% (active) in test [10]; 40.1% in test [11]; 26.2% in test [12]. Also, the growth in [13] was 87.4%; in test [14], 85.9%; in [15], 60.9%; in [16], 56.1%; in [17], 88.5%; in test [18], 85.7%. Besides, the growth was 80.5% in test [19] and 11.3% in test [20].
As to `O=C(Nc1nc(-c2ccccc2)cs1)c1cc(-c2ccc(Br)cc2)nc2ccccc12`, the growth in test [1] was 51.6%; in test [2] it was 46.3%; in [3] it was 81.5%; in test [4] it was 57.1%; in test [5], 31.3%; in test [6], 6.1% (active). The growth in test [7] is 43.5%; in [8], 36.5%; in test [9] it was 65.4%; in test [10], 56.2%; in test [11] it was 68.7%; in test [12] it was 24.3%. Besides, the growth in [13] was 112%; in test [14] it was 57.8%; in test [15] it was 65.7%; in test [16] it was 53.8%; in test [17], 49.9%; in test [18], 63%. In addition, the growth in [19] was 56%; in test [20], 75.3%.
